# According to PubChem BioAssay (NCI):
# This is part of a sample that, as a whole, favours compounds with a hit. Of some 79,000 tested, about 15% had one in any assay. Values without a mark were called inactive. Active and inactive are the calls of the source. Rule as the data show it: active = growth inhibition above about 70%; inactive = the rest.
# Experiments:
# [1] = NCI Yeast Anticancer Drug Screen. Data for the rad50 strain (AID 155);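 also: 0% = growth of vehicle-only cultures of the same strain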; details: S. cerevisiae rad50 strain growth inhibition, stronger effect = higher value
# In short: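 Vehicle-treated cultures provide the reference for the growth inhibition reported for compound-exposed, repair-deficient yeast.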
# [2] = NCI Yeast Anticancer Drug Screen. Data for the mec2-1 strain (AID 157); details: S. cerevisiae mec2-1 strain, stronger effect = higher value
# In short: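 Readout is yeast growth inhibition, normalised to vehicle-treated controls, in the mec2-1 strain exposed to compound.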
# [3] = NCI Yeast Anticancer Drug Screen. Data for the sgs1 mgt1 strain (AID 161);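 also: 0% = growth of cultures given vehicle only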; details: S. cerevisiae sgs1 mgt1 strain, stronger effect = higher value
# In short: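 Yeast cells carrying a defined DNA-repair defect were exposed to test compounds. Growth inhibition was measured relative to vehicle-treated controls.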
# [4] = NCI Yeast Anticancer Drug Screen. Data for the cln2 rad14 strain (AID 165);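 also: 0% = growth equal to vehicle treated cultures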; details: S. cerevisiae cln2 rad14 strain, stronger effect = higher value
# In short: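 Relative to vehicle controls, growth inhibition of compound-treated cln2 rad14 yeast was recorded.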
# [5] = NCI Yeast Anticancer Drug Screen. Data for the bub3 strain (AID 167); details: S. cerevisiae bub3 mutant strain, stronger effect = higher value
# In short: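 Mutant yeast screening strain plus compound; vehicle-treated cultures serve as the 0% inhibition reference.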
# [6] = NCI Yeast Anticancer Drug Screen. Data for the mlh1 rad18 strain (AID 175); details: S. cerevisiae mlh1 rad18 strain growth inhibition, stronger effect = higher value
# In short: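 Test agents were incubated with a yeast strain of defined genotype (DNA damage repair defect). Inhibition of growth was derived by comparison with vehicle-exposed cultures.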
# [7] = at 5.0 µM (retest, dose inferred, filed as 0.5)
# [8] = at 50.0 µM (retest, dose inferred, filed as 5.0)
Structure (SMILES),"growth inhibition [1, 7]","growth inhibition [1, 8]",growth inhibition ([1]; at 50.0 µM),"growth inhibition [2, 7]","growth inhibition [2, 8]",growth inhibition ([2]; at 50.0 µM),"growth inhibition [3, 7]","growth inhibition [3, 8]",growth inhibition ([3]; at 50.0 µM),"growth inhibition [4, 7]","growth inhibition [4, 8]",growth inhibition ([4]; at 50.0 µM),"growth inhibition [5, 7]","growth inhibition [5, 8]",growth inhibition ([5]; at 50.0 µM),"growth inhibition [6, 7]","growth inhibition [6, 8]",growth inhibition ([6]; at 50.0 µM)
OC(CN1CCCCC1)c1ccc2c(ccc3ccccc32)c1 (configuration not stated),21%,54%,83% (active),6%,46%,50%,35%,75% (active),88.2% (active),19%,50%,75% (active),25%,69%,91.8% (active),22%,61%,87.5% (active)
CCCCCCCN=C(N)c1ccc(C(=O)OC2CCCCC2)cc1,-1%,84% (active),96.8% (active),17%,89% (active),98% (active),34%,98% (active),99% (active),1%,70% (active),96.4% (active),1%,73% (active),97.5% (active),21%,90% (active),99% (active)
CCC(C)OC(=O)c1cccc(C)c1 (configuration not stated),0%,17%,94.3% (active),-2%,5%,-6.8%,1%,7%,-5.05%,1%,6%,38.5%,2%,23%,6.95%,-3%,12%,2%
O=C1C(CN2CCCC2)C(O)=C(c2ccccc2)N1c1ccccc1 (configuration not stated),5%,4%,52.2%,1%,9%,14.8%,1%,2%,75.5% (active),-3%,1%,18.6%,-6%,1%,30.1%,0%,1%,43.1%
COC(=O)c1cc(-c2ccc([N+](=O)[O-])cc2)c2c(=O)n(-c3ccccc3)[nH]c2n1,0%,84% (active),89.8% (active),-1%,75% (active),91.1% (active),-1%,85% (active),61.1%,-3%,77% (active),42.4%,-3%,83% (active),50.2%,-3%,86% (active),92.2% (active)
O=C1c2ccccc2C(=O)c2c1ccc(C(=O)O)c2-c1ccc2ccccc2c1,5%,97% (active),97.3% (active),26%,98% (active),97.8% (active),11%,98% (active),97.5% (active),13%,96% (active),97.3% (active),-3%,98% (active),96.2% (active),8%,98% (active),97.2% (active)
CC(C)(C)OC(=O)Nc1cccc(Cl)c1,11%,71% (active),73.2% (active),-4%,12%,14.8%,-1%,7%,55.7%,-2%,-20%,2.9%,46%,-2%,10.2%,4%,33%,80.5% (active)
CCCCCCCCCCCCCCCCCC(=O)OCCN1C(=O)c2ccccc2C1=O,-1%,4%,-5.4%,10%,-10%,9.15%,5%,12%,17.7%,-1%,-6%,71.7% (active),-4%,-8%,44%,-2%,-11%,43.3%
C(#Cc1ccccc1)Sc1ccccc1,6%,4%,12.9%,-9%,14%,31.1%,1%,18%,65.7%,6%,6%,23.1%,29%,9%,-30.8%,4%,11%,56.4%
